Experimental findings from PMC7862700, “An all-to-all approach to the identification of sequence-specific readers for epigenetic DNA modifications on cytosine” are described below.

Common to all, as to assay: DAPPL (digital affinity profiling via proximity ligation, sequencing); 10 mM Tris-HCl pH 7.5, 50 mM NaCl, 1 mM DTT, 4% glycerol, room temperature, 30 min; GST-TFs on glutathione beads, 16-mer random dsDNA library, 0.1% formaldehyde crosslink after washing; high values mean tight binding
What all share (conditions): protein: recombinant; tags: N-terminal GST; dsDNA, one strand shown

Assay [1] addresses T1, ELK1 (Homo sapiens, UniProt P19419 1-428).
T1 sequence: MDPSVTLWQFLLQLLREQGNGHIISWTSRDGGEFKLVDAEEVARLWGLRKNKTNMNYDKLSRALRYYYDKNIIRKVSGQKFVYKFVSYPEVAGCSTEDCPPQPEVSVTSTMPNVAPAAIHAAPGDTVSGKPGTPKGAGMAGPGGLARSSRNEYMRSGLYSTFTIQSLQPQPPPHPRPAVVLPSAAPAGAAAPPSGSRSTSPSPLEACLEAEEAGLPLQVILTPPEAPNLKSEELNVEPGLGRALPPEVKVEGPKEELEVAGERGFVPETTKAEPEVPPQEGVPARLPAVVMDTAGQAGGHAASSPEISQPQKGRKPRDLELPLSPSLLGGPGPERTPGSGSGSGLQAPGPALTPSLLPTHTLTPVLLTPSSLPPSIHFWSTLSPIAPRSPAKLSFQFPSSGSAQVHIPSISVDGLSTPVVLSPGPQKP
The method, boiled down: (§1)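 Beads coated with glutathione captured GST-fused human transcription factors that had been expressed in yeast, and the factors were then given DNA barcodes and pooled with a tag-only sample. The pools were incubated with 200 nmole of a random double-stranded 16-mer DNA library in Tris/NaCl/DTT/glycerol buffer for 30 min at room temperature, washed, crosslinked with 0.1% formaldehyde and proximity-ligated with BsaI/T4 ligase at 37 °C for 1 h. PCR amplification and Illumina NextSeq500 sequencing came last. Binding signal is each hexamer's read frequency for a factor divided by its frequency for the tag-only sample.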

In assay [2] the target is T2, GABPA (Homo sapiens, UniProt Q06546 1-454).
T2 sequence: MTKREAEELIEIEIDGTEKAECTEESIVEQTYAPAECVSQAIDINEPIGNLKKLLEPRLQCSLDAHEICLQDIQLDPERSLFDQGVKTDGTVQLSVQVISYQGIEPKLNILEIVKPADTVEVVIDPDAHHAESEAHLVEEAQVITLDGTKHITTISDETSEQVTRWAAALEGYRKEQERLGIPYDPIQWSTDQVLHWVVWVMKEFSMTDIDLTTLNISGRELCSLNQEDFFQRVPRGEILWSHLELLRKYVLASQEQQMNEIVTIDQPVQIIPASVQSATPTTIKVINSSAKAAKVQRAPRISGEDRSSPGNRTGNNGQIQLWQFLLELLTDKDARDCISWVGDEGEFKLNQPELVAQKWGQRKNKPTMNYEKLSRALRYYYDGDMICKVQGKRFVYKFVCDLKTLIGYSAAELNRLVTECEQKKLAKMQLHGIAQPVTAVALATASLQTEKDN
The method, boiled down:
as §1

Assay [3] deals with T3, ERG (Homo sapiens, UniProt P11308 1-479).
T3 sequence: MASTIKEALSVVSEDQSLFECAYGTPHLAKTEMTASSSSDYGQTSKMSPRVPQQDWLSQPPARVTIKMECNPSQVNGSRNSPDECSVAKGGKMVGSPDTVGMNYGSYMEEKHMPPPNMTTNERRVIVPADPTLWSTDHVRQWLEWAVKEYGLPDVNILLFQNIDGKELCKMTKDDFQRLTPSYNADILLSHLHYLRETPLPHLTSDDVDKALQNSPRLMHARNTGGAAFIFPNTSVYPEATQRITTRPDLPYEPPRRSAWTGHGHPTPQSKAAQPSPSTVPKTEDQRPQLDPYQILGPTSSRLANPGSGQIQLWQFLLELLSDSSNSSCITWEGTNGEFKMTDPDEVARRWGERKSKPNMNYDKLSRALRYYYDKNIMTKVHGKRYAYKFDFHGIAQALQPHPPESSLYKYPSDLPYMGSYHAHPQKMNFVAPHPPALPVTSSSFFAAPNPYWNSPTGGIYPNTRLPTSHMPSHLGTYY
The essentials:
as §1

Assay [4] has as its target ELF1 (Homo sapiens, UniProt P32519 1-619). The method, boiled down:
as §1

The target of assay [5] is T4, EHF (Homo sapiens, UniProt Q9NZC4 1-300).
T4 sequence: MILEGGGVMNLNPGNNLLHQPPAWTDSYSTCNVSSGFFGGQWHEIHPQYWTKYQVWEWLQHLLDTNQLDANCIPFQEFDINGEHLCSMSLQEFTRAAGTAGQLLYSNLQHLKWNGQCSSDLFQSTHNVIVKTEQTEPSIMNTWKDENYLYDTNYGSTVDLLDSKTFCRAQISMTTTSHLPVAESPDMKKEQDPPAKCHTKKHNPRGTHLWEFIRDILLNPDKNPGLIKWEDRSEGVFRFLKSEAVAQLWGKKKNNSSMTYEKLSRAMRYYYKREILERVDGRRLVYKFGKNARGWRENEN
The essentials: as §1

In assay [6] the target is SPIB (Homo sapiens, UniProt Q01892 1-262). The method, boiled down:
as §1

Assay [7] addresses ETV5 (Homo sapiens, UniProt P41161 1-510). The essentials: as §1
Assay [8] addresses T5, ELK4 (Homo sapiens, UniProt P28324-2 1-405).
T5 sequence: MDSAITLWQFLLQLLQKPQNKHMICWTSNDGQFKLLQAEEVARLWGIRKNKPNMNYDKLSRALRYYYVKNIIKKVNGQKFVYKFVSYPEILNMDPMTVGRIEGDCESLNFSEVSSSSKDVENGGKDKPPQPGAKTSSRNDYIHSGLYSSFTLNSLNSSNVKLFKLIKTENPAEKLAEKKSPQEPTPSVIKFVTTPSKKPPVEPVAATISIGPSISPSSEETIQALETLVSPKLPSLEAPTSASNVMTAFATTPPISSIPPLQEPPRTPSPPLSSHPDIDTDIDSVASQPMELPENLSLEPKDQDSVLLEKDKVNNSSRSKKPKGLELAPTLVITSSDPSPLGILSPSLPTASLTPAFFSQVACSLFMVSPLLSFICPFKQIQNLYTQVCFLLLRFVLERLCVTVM
The method, boiled down: as §1

Assay [9] concerns the target ETV1 (Homo sapiens, UniProt P50549 1-477). The method, boiled down:
as §1

Assay [10] deals with T6, ERF (Homo sapiens, UniProt P50548 1-548).
T6 sequence: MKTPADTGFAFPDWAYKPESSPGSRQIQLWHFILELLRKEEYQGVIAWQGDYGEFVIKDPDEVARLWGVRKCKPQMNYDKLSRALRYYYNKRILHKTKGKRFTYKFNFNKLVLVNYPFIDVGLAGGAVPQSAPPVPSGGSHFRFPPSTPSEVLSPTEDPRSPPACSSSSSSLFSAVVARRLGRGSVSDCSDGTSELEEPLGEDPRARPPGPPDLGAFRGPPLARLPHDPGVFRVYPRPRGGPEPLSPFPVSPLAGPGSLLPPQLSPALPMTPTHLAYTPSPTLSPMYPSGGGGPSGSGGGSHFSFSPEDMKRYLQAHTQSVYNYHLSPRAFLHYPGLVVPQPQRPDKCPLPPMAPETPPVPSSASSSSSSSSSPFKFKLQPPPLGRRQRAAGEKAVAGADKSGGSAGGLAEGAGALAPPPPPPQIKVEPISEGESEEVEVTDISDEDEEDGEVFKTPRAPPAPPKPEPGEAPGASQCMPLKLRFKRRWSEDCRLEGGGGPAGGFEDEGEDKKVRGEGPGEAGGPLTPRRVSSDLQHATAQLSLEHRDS
The method, boiled down: as §1

The target of assay [11] is T7, ETV3L (Homo sapiens, UniProt Q6ZN32 1-361).
T7 sequence: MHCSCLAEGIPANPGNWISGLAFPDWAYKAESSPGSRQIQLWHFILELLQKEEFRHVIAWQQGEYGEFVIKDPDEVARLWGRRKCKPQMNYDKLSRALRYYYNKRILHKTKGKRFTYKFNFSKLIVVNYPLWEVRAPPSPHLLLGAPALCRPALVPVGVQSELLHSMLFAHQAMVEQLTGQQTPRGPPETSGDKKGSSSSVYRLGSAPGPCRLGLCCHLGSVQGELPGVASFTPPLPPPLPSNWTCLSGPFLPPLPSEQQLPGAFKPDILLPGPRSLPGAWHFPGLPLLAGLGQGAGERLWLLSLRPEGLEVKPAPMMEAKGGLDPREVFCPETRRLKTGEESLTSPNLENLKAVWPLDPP
The essentials:
as §1

Assay [12] addresses T8, SPDEF (Homo sapiens, UniProt O95238 1-335).
T8 sequence: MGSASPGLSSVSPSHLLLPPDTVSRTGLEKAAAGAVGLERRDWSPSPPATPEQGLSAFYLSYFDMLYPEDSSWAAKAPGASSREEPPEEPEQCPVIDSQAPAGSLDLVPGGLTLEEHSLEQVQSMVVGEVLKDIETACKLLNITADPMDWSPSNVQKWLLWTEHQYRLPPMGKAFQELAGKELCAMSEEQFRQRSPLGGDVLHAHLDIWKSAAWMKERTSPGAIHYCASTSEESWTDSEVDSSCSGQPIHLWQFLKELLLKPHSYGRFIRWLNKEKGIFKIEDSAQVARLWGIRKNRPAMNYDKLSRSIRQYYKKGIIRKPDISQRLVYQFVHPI
The method, boiled down: as §1

In assay [13] the target is T9, ETV7 (Homo sapiens, UniProt Q9Y603 1-341).
T9 sequence: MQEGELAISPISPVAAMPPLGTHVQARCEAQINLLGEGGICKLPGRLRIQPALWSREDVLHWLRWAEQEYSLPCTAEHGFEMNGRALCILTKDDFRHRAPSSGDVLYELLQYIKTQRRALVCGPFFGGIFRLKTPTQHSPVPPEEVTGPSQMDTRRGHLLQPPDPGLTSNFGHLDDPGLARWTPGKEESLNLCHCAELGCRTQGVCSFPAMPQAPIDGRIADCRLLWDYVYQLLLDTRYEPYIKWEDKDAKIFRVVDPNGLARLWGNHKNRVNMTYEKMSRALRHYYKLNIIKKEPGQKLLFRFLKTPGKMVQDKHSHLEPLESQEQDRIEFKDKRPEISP
The essentials: as §1

Assay [14] has as its target ETV6 (Homo sapiens, UniProt P41212 1-452). The essentials:
as §1

Assay [15] has as its target SPI1 (Homo sapiens, UniProt P17947 1-270). The essentials: as §1
For assay [16], the target named is T10, FEV (Homo sapiens, UniProt Q99581 1-238).
T10 sequence: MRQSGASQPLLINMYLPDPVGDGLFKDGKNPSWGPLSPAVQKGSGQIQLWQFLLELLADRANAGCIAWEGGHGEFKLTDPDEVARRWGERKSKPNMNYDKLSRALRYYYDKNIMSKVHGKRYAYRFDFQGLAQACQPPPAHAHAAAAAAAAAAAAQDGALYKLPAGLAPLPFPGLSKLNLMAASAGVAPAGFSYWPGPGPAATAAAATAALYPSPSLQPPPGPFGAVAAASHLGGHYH
The method, boiled down: as §1

Assay [17] has as its target T11, ETV2 (Homo sapiens, UniProt O00321 1-342).
T11 sequence: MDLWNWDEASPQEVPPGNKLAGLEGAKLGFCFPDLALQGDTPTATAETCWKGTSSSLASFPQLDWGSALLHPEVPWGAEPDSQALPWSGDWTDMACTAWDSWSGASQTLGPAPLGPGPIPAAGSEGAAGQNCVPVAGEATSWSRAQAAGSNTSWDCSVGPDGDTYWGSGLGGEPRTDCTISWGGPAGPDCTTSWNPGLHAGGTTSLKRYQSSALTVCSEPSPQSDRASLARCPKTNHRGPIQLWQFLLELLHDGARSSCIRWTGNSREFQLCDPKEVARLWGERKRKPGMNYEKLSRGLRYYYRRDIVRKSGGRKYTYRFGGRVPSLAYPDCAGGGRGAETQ
The essentials:
as §1

ELF1, sequence (P32519 whole entry): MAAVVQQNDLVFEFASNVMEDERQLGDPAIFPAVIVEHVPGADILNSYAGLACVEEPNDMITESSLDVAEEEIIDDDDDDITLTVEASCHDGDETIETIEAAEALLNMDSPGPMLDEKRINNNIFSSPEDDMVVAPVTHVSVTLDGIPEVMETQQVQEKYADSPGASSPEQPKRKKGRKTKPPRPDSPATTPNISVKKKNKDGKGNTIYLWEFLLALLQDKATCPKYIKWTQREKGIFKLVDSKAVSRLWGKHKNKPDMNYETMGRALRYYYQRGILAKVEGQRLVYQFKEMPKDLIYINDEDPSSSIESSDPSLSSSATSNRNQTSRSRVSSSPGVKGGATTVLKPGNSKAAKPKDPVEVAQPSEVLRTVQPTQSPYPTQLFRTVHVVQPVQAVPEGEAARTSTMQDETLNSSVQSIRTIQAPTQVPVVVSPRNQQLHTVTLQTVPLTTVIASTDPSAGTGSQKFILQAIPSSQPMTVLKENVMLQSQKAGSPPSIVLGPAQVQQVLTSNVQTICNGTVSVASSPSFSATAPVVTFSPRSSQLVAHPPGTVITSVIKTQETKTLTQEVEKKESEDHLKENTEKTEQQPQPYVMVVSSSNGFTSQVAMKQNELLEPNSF
ETV6, sequence (P41212 whole entry): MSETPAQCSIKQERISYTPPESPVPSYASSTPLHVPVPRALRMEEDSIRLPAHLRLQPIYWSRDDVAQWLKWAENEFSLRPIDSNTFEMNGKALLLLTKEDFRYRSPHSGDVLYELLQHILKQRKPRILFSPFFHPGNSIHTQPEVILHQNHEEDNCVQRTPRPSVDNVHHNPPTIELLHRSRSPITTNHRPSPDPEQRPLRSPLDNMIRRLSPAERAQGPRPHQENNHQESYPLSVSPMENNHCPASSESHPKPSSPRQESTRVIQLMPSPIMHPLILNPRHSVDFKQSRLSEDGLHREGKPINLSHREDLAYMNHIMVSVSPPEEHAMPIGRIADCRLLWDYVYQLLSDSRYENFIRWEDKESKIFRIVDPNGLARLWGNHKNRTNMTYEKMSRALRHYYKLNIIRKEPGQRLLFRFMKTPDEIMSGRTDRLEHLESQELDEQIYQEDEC
SPIB, sequence (Q01892 whole entry): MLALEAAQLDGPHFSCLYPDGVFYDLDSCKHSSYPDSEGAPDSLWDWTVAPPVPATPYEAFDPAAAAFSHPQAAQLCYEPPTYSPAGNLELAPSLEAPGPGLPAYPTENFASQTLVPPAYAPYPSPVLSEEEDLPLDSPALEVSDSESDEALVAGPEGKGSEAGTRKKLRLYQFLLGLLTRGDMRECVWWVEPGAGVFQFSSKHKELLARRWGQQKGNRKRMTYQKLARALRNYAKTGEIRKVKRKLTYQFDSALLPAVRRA
ETV5, sequence (P41161 whole entry): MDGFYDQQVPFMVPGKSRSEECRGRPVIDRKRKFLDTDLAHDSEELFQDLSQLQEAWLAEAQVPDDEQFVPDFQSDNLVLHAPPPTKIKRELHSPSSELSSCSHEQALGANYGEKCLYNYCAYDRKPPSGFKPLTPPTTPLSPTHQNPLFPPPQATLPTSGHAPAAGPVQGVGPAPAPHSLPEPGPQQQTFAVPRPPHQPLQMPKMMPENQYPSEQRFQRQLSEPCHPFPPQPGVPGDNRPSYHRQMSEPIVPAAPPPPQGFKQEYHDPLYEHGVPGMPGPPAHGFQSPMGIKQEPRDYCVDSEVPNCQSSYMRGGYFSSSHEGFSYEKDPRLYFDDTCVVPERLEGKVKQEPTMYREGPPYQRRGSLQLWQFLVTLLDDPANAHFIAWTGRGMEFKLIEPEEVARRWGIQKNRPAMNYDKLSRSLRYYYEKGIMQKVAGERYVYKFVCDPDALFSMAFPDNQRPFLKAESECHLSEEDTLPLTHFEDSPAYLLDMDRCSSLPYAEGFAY
ETV1, sequence (P50549 whole entry): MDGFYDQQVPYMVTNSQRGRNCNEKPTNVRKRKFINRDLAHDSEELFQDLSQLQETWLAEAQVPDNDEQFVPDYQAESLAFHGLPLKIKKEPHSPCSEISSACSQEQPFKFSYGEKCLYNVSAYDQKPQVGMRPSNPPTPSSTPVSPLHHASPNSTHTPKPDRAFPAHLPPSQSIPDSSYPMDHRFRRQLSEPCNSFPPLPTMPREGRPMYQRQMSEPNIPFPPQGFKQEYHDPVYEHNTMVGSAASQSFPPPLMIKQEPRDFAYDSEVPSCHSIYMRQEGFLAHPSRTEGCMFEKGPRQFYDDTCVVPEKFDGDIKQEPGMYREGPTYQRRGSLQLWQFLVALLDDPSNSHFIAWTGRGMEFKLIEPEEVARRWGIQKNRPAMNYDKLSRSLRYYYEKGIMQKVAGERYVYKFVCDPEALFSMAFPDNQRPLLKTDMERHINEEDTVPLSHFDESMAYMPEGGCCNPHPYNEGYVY

As to CGAATC, the binding signal was 1.01 fold enrichment (6-mer frequency, TF over GST control) in assay [1]; 1.14 fold enrichment (6-mer frequency, TF over GST control) in assay [2]; 1.05 fold enrichment (6-mer frequency, TF over GST control) in [3]; 1 fold enrichment (6-mer frequency, TF over GST control) in [4]; 1.06 fold enrichment (6-mer frequency, TF over GST control) in assay [5]; 1.13 fold enrichment (6-mer frequency, TF over GST control) in assay [6]. The binding signal was 1.07 fold enrichment (6-mer frequency, TF over GST control) in assay [7]; 1.09 fold enrichment (6-mer frequency, TF over GST control) in assay [8]; 1.02 fold enrichment (6-mer frequency, TF over GST control) in assay [9]; 1.15 fold enrichment (6-mer frequency, TF over GST control) in [10]; 1 fold enrichment (6-mer frequency, TF over GST control) in assay [11]; 1.12 fold enrichment (6-mer frequency, TF over GST control) in assay [12]. In addition, the binding signal in assay [13] was 1.02 fold enrichment (6-mer frequency, TF over GST control); in assay [14], 1.01 fold enrichment (6-mer frequency, TF over GST control).
On to CGGTTA, for which the binding signal was 1.01 fold enrichment (6-mer frequency, TF over GST control) in [2]; 1 fold enrichment (6-mer frequency, TF over GST control) in [4]; 1.02 fold enrichment (6-mer frequency, TF over GST control) in assay [5]; 1 fold enrichment (6-mer frequency, TF over GST control) in [15]; 1.02 fold enrichment (6-mer frequency, TF over GST control) in assay [6]; 1.04 fold enrichment (6-mer frequency, TF over GST control) in assay [16]. Also, the binding signal is 1.05 fold enrichment (6-mer frequency, TF over GST control) in assay [7]; 1.06 fold enrichment (6-mer frequency, TF over GST control) in [17]; 1.15 fold enrichment (6-mer frequency, TF over GST control) in assay [12]; 1 fold enrichment (6-mer frequency, TF over GST control) in assay [13]; 1.09 fold enrichment (6-mer frequency, TF over GST control) in assay [14].
